# Results published in PMC4336329 (PLoS ONE, 2015).
# About 14,000 (4.5%) of roughly 310,000 compounds showed an effect of 50% or more. The effect is printed as a negative number. The sample as a whole holds a higher share of strong results than the screen did.
# Molecular target: human ether-à-go-go-related gene (hERG) potassium channel (human, UniProt Q12809)
# Assay: primary screen, population patch clamp on CHO cells stably expressing hERG; higher = less effect of the substance
# 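Note: peak tail current of the secondary pulse compared with the same well before compound.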
# Sequence of human ether-à-go-go-related gene (hERG) potassium channel (Q12809 whole entry, looked up): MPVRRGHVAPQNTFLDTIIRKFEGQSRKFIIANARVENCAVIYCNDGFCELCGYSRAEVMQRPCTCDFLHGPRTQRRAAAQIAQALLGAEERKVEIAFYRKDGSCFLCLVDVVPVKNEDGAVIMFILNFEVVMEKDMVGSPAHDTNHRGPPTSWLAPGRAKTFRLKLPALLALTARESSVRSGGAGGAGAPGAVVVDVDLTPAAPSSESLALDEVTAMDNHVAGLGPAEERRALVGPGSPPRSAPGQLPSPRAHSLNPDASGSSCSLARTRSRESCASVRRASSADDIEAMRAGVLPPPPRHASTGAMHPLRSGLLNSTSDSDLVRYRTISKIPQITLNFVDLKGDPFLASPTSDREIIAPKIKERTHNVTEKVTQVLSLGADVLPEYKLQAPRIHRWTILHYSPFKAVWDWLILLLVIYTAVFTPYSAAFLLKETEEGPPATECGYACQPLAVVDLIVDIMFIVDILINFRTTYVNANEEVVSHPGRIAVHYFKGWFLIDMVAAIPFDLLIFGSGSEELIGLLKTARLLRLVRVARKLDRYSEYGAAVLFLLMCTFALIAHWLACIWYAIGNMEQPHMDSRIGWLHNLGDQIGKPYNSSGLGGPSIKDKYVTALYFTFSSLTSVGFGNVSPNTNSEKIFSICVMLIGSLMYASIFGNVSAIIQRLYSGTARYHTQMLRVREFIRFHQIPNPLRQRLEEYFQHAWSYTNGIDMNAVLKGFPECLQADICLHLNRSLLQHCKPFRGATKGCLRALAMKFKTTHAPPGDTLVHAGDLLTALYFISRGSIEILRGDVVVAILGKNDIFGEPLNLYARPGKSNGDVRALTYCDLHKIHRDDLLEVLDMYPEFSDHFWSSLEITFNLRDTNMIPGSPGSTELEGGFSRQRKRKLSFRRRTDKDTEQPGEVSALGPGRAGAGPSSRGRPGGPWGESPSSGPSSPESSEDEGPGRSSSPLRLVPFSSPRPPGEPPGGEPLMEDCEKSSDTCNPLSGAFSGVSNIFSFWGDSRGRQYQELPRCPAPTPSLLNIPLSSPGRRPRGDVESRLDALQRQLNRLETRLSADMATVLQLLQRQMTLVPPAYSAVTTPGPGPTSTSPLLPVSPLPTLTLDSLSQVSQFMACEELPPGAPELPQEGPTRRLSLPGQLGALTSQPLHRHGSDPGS
row,Compound,"hERG current change (%, negative = inhibition) at 10uM [%]"
1,O=C1C=C(NCc2ccccc2)C2(CCCCC2)O1,0.0967
2,CCC1C=C(c2ccccc2)C=CN=C1N(CC)CC (stereo not shown),-61.6
3,O=C(Nc1cc(Cl)cc(Cl)c1)N1CCCN(Cc2ccccc2)CC1,-76.3
4,Cc1cc(S(=O)(=O)N2CCOCC2)ccc1NC(=O)c1ccc(F)cc1,1.32
5,c1ccc(CCNc2ncnc3c2cnn3-c2ccccc2)cc1,-40.5
6,Cc1ccc(N(C(=O)c2snc(C(N)=O)c2N)C(C(=O)NCC2CCCO2)c2c[nH]c3ccccc23)cc1 (stereo not shown),-6.36
7,Cc1cc(C)cc(NC(=O)N2CCC(NC(=O)c3ccc(F)cc3)CC2)c1,-35.5
8,Cc1cccc(N2C(=O)NC(=O)/C(=C\c3cc(C)n(-c4sc5c(c4C#N)CCCC5)c3C)C2=O)c1C,4.35
9,COC(CNC(=O)c1ccc2c(c1)ncn2-c1cc(C)cc(C)c1)OC,-22.5
10,O=C(COC(=O)c1nsc(Cl)c1Cl)NC1CCCCC1,17.1
11,COc1cc(CN2CCCC(C(=O)c3ccc4c5c(cccc35)CC4)C2)cc(OC)c1O (stereo not shown),-53
12,Cn1c(=O)c2cc(S(=O)(=O)NCCC(=O)NCCC3=CCCCC3)ccc2n(C)c1=O,-15.8
13,Cn1c(SCC#N)nnc1-c1ccc2c(c1)OCO2,16.9
14,CCC1(c2ccccc2)NC(=O)N(CC(=O)NC2(C#N)CCCCC2)C1=O (stereo not shown),2.94
15,COc1ccc(CCC(N)=O)cc1OC,11.1
16,Cc1nnc(NC(=O)C2CCN(C(=O)c3ccco3)CC2)s1,13.4
17,O=C(O)C(Cc1ccc(Cl)cc1)NS(=O)(=O)c1ccc(Cl)cc1 (stereo not shown),27.1
18,Cc1cc(C)c2nc(N3CCC(C(=O)N4CCN(C(=O)c5ccco5)CC4)CC3)sc2c1,-77.1
19,O=C(/C=C/c1ccccc1)NC(=S)NNC(=O)Cc1cccs1,22.5
20,O=C(OC(C(=O)NCc1cccs1)c1ccccc1F)c1ccco1 (stereo not shown),20.5
21,Cc1cccc(NC(=S)NC2CC3CCCC(C2)N3Cc2ccco2)c1 (stereo not shown),-21.7
22,O=C(c1ccccc1)c1ccc(N=Nc2c(O)[nH]c(=O)[nH]c2=O)cc1,1.15

row,Compound,"hERG current change (%, negative = inhibition) at 10uM [%]"
1,Cc1cc(C)c2nc(N3CCC(C(=O)N4CCCC4)CC3)sc2c1,-67.7
2,CN1CCN(c2ccccc2NC(=O)c2cccc(OCc3ccccc3)c2)CC1,-78.9
3,C=CC(C)(C)c1[nH]cnc1/C=C1\NC(=O)C(C(C)C)NC1=O (stereo not shown),3.54
4,O=C(CNC(=O)C(c1ccccc1)c1ccccc1)N/N=C/c1ccc(O)cc1O,-4.68
5,COc1ccc(-n2cnc3cc(C(=O)N4CCOCC4)ccc32)cc1,-15.6
6,COc1cccc(CC(=O)Nc2ccccc2N2CCCC2)c1,-5.39
7,Cc1cc(C)n2c(Br)c(CSc3nc4ccccc4s3)nc2n1,-76.7
8,CC(=O)c1ccccc1OCc1ccc(S(=O)(=O)Cc2ccccc2)cc1,-26.6
9,NC(=O)CN1CCN(c2ccccc2F)CC1,4.12
10,CCCCCn1c(=O)c(C(=O)NCc2ccncc2)c(O)c2ccccc21,-53.7
11,CC1(C)CC(=O)C=C(NCCN2CCN(C(=O)Nc3ccc(Cl)c(Cl)c3)CC2)C1,-24
12,C=CCn1c(SCC(=O)NCC2CCCO2)nc2scc(-c3ccccc3)c2c1=O (stereo not shown),-15.1
13,Cc1ccsc1C(=O)C1CCCN(Cc2cnn(C)c2)C1 (stereo not shown),12
14,Cc1cccc(NC(=O)COc2coc(CN3CCc4ccccc4C3)cc2=O)c1,-8.19
15,O=C(O)C1CC1(c1ccccc1)c1ccccc1 (stereo not shown),17.7
16,CCc1nnc(NS(=O)(=O)c2ccc(Nc3ccc([N+](=O)[O-])c4nonc34)cc2)s1,46.6
17,CCn1cc(Cl)c(C(=O)Nc2nc3ccccc3n2CCN2CCCCC2)n1,-65.5
18,COCCCNC(=O)/C=C/c1ccc(OCc2c(F)cccc2Cl)cc1,-1.25
19,CNc1nc(-c2c(C)n(C)c3ccc(OC)cc23)cs1,19.2
20,Cc1ccc(CSc2nnc(C)c(=O)[nH]2)cc1,10.9
21,COc1ccccc1CCNC(=O)C(=O)NCC1OCCN1S(=O)(=O)c1ccc(Br)cc1 (stereo not shown),-25.6
